# Assay results: ChEMBL document CHEMBL3988442, “University of Dundee, Small-Polar-MMV Screening Library” (2021)
# Screen size: about 48,000 compounds; about 13,000 (27%) showed an effect of 50% or more. This is one part of the list.
# System: Wolbachia pipientis
# Assay: Anti-Wolbachia Cell-Based Screen
# Format: functional
# Set-up: scale not given: in the data most compounds retested in dose-response had high values
# Conditions: 5 µM
row,Structure (SMILES),Percent Effect
1,COc1ccccc1N1CCC(CNCc2ccc(C#N)cc2)C1 (stereo not drawn),109.5%
2,Cc1nn(CCO)c(C)c1CNC1CCCCc2ccccc21 (stereo not drawn),2.659%
3,Cc1csc(CNC(=O)NCC(O)c2ccccc2)n1 (stereo not drawn),14.77%
4,c1nc(N2CCCC2Cn2cncn2)c2ccsc2n1 (stereo not drawn),-0.0676%
5,CN1CCN(Cc2cn3c(n2)CN(Cc2ccncc2)CC3)CC1,100.2%
6,COc1cc(C(=O)O)cc(I)c1OCC(=O)NCCc1ccccc1,109.3%
7,Cc1cc(C(F)(F)F)nc(CNC(=O)CCCN2CCCCC2)n1,-0.7363%
8,CC(C)(C)n1ccc(C(=O)N2CCCC(c3ccc(C(=O)O)cc3)C2)c1 (stereo not drawn),-5.053%
9,Cc1nc(-c2ccccc2)n(CC(=O)NC(C2CC2)C2CC2)n1,-13.82%
10,Cc1ncnc(NCC(C)N(C)c2ccccc2)c1C (stereo not drawn),-9.709%
11,CS(=O)(=O)CCNC(=O)N(Cc1ccoc1)C1CCCCC1,-12.04%
12,Cc1cccc(C(=O)N2C[C@@H]3[C@H](CC(=O)Nc4cccnc4)[C@@H]3C2)n1.O=C(O)C(F)(F)F.O=C(O)C(F)(F)F,-1.772%
13,COC(=O)c1cccn1C1CCN(Cc2cccnc2)CC1,126.9%
14,CN1C(=O)CC(C(=O)O)C12CCN(Cc1ccc(Cl)c(F)c1)CC2 (stereo not drawn),-9.63%
15,CNc1ccc(CC2CCCN(C(=O)c3cncnc3C)C2)nn1 (stereo not drawn),-8.103%
16,CCC(CNC(=O)c1ccc(F)cc1F)N1CCc2ccccc2C1 (stereo not drawn),10.38%
17,Cc1ccc(F)c(OC2(C(=O)O)CCN(C(=O)c3ccco3)CC2)c1,-23.64%

row,Structure (SMILES),Percent Effect
1,COCCC(=O)N1CCOCC2(CCN(Cc3cccs3)C2)C1.O=C(O)C(F)(F)F (stereo not drawn),93.92%
2,CNC(=O)[C@@H](C1CCCCC1)N1CCC[C@H]1C(=O)NCCN1CCCC1.Cl.Cl,1.393%
3,CC(C)N(CC(N)=O)CC(=O)N(C1=CCCCC1)C1CC1,-0.3485%
4,COC(=O)CNCC1(O)CCCN(Cc2cccc(F)c2F)C1=O (stereo not drawn),2.816%
5,COc1cc2[nH]c(=O)c(CN3CCC[C@@H]3C(N)=O)cc2c(OC)c1OC,-9.081%
6,Cc1ccn(-c2ccccc2NCc2cccnc2)n1,-3.836%
7,Cc1nn(C)c(N(C)C)c1CNCc1ccc(C(=O)N(C)C)cc1,123.8%
8,O=C(O)C(F)(F)F.O=C(O)C(F)(F)F.c1ccc(OC[C@]23COC[C@H]2CN(c2ncccn2)C3)nc1,-14.79%
9,Cc1nc(CN(C)C2CCCN(c3ccccc3)C2)no1 (stereo not drawn),85.51%
10,CNS(=O)(=O)c1cccc(C(C)NCc2ccc(C)o2)c1 (stereo not drawn),-6.612%
11,CCOc1cc(C)c(-c2cc(N)[nH]n2)cc1OCC,103.8%
12,C=Cn1ncc(CN2CCc3nc(-c4ccncc4)nc(O)c3C2)c1C,95.82%
13,Cc1ccc(C(=O)N2CCCC(c3[nH]ncc3S(C)(=O)=O)C2)s1 (stereo not drawn),93.28%
14,Cc1nn(C)c2nc(N3CCC(C(O)c4ccccn4)CC3)sc12 (stereo not drawn),-0.6588%
15,CCC(C)N(Cc1cccnc1)Cc1ccc2c(c1)OCCO2 (stereo not drawn),9.848%
16,CC(C)c1noc(CCC(=O)N(CC2CCOC2)C2CC2)n1 (stereo not drawn),6.067%
